In the library only some 21% were active in any assay of this set; here they are far more common.
CYP2C9 inh – blockers of cytochrome P450 2C9 activity – biochemical, luminescence, ADME assay, primary screen; P11712; CYP2C9 Supersomes, luciferin-H conversion; inhibition, % at 5 µM; hit rate 20% among 96,000;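 active = blocking of liver enzyme CYP2C9 beyond about 50% at 5 µM, limit read from the data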
Target sequence (P11712 whole entry, looked up): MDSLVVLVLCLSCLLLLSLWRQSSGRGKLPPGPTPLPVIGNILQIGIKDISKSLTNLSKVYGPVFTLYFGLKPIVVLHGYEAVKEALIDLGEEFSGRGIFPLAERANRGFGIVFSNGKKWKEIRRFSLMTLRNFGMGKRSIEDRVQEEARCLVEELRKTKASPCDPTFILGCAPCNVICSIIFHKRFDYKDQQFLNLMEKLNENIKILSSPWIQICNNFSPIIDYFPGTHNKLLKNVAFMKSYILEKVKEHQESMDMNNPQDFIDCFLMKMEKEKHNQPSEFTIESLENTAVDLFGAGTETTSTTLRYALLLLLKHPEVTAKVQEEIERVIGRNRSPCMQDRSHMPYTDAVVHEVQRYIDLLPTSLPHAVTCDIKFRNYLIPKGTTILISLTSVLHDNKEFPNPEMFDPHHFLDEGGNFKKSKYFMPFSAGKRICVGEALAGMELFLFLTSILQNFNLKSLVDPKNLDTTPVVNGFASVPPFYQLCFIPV
CYP2C9 act – human CYP2C9 activators, primary screen, biochemical, luminescence. recombinant CYP2C9, luciferin-H conversion; active compounds read high; factor 1 = untreated enzyme, 0 = blocked. activation factor at 5 µM. hit rate 1.4% among 96,000. AID 1024, 2008;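 active = activation factor of 2 or more for CYP2C9 at a 5 µM dose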
CYP2C19 act – human CYP2C19 activators, primary screen, biochemical, luminescence; Cytochrome P450 2C19 (Homo sapiens), P33261; recombinant CYP2C19, luciferin-H EGE luminescence; active compounds read high; 0 = fully inhibited enzyme, 1 = untreated enzyme; AID 1025, 2008; 96,000 tested, under 10 active; activation factor at 5 µM;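 active = activation factor of at least 2 at 5 µM in the primary screen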
CYP2C19 inhib – blockers of cytochrome P450 2C19 activity – biochemical, luminescence, ADME assay, primary screen | P33261 | CYP2C19 Supersomes, luciferin-H EGE luminescence, 30 min | inhibition, % at 5 µM | hit rate 21% among 96,000 | AID 778, 2007;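 active = CYP2C19 inhibition above a set limit at 5 µM in the primary screen, cut at about 50% in these data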
MRP-1 activ – H69AR viability gain despite doxorubicin, primary screen, MRP-1 activator project, H69AR cells, CellTiter-Glo | viability rescue | viability increase, % at 10 µM | hit rate 0.61% among 140,000 | AID 799, 2007;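 active = viability gain under doxorubicin at or above a set limit, the compound median plus 3 SD, cut at about 4.7% in these data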;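 note: MRP-1 overexpressing cells given doxorubicin 25 µM after compound pretreatment; 18-22 h compound pretreatment then 72 h with doxorubicin before readout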
MRP resist rev – reversal of MRP1-mediated doxorubicin resistance, primary screen, H69AR cells, doxorubicin co-treatment. H69AR cells + 2 uM doxorubicin, CellTiter-Glo, 72 h. differential viability (reversal), % at 10 µM. hit rate 0.04% among 85,000;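 active = viability drop by adding the cancer drug above about 55%, with treated viability meeting a 40% cutoff, limit read from the data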;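 note: larger differential means the compound sensitizes cells more to doxorubicin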
Numbers stand for hits; i = inactive; nt = no result given.

SMILES	CYP2C9 inh	CYP2C9 act	CYP2C19 act	CYP2C19 inhib	MRP-1 activ	MRP resist rev
CS(=O)(=O)N(CC(=O)N/N=C/c1cc([N+](=O)[O-])ccc1Cl)c1ccccc1	i	i	i	i	i	nt
CCCCC(c1nnnn1C1CCCC1)N1CCN(C2CCCC2)CC1 (stereo not given)	i	i	i	i	i	i
CCOC(=O)CSC1=NC(=O)/C(=C/c2ccc(OC)cc2)S1	nt	nt	nt	nt	i	nt
CCOC(=O)C(C)Oc1nc(Oc2ccccc2)nc(N(C)C)n1 (stereo not given)	i	i	i	57.1	i	i
COC(=O)c1ccc(-n2c(C)cc(C(=O)CSc3ccc(NC(C)=O)cc3)c2C)cc1	nt	nt	nt	nt	i	nt
CN(C)S(=O)(=O)c1cccc(NC(=O)CCSc2ccc(Cl)cc2)c1	nt	nt	nt	nt	i	nt
Cc1nnc(SC(C)C(=O)N2CCc3ccccc32)s1 (stereo not given)	i	i	i	78	i	i
Cc1noc(C)c1C(=O)OCC(=O)NC1CC1	i	i	i	i	i	nt
Cc1ccc2nc(N3CCN(C=O)CC3)nc(-c3ccccc3)c2c1	nt	nt	nt	nt	i	i
COc1cc(NS(=O)(=O)c2ccc(NC(=O)/C(=C\c3ccccc3OC)NC(=O)c3ccccc3)cc2)nc(OC)n1	i	i	i	i	i	nt
COc1ccc(NS(=O)(=O)c2c(C)cc(C)cc2C)cc1	93	i	i	88	i	i
N#CC1=C(N)N(c2ccccc2)C(c2ccco2)C1(C#N)C#N (stereo not given)	54	i	i	i	i	nt
CCOC(=O)CC(NC(=O)c1cccs1)c1ccc(OCC)cc1 (stereo not given)	65.4	i	i	51.8	i	i
C#CCONC(=O)c1cc(OCC(F)(F)F)ccc1OCC(F)(F)F	i	i	i	61.0	i	nt
O=S(=O)(NCCSc1nnc(-c2ccco2)n1-c1ccccc1)c1ccccc1	83	i	i	76	i	i
O=S(=O)(NCC1CCCO1)c1cc(Cl)ccc1Cl (stereo not given)	i	i	i	66	i	i
Cc1csc(NC(=O)CSc2nnc(-c3ccc(S(=O)(=O)N4CCCC4)cc3)o2)n1	61.4	i	i	i	i	i
Cc1cc(C=O)c2c(c1)C=CC1(Oc3ccccc3C(=O)N1C)O2 (stereo not given)	nt	nt	nt	nt	i	i
CCN(CC)C(=O)COc1ccc(-c2nnc(N3CCCCC3)c3ccccc23)cc1	79.5	i	i	52.3	i	i
Cc1ccccc1NC(=O)c1cc(C(=O)c2cc(Cl)ccc2O)cn(-c2ccccc2C)c1=O	nt	nt	nt	nt	i	nt
N/C(=N\N=C\c1ccc2c(c1)OCO2)c1nonc1N	nt	nt	nt	nt	5.6	nt
COc1ccc(CSCC(=O)N/N=C/c2ccc(OCC(=O)NCc3ccco3)cc2)cc1	70	i	i	58	i	nt
CN(C(=O)COC(=O)c1ccccc1SCC(=O)NC1CCCCCCC1)C1CCS(=O)(=O)C1 (stereo not given)	nt	nt	nt	nt	i	nt
CC(=O)Nc1cc(S(=O)(=O)Nc2cccc(C)c2)c(C)cc1C	i	i	i	64.9	i	nt
CCOC(=O)c1c(NC(=O)CN(C)C)sc(C(=O)N(CC)CC)c1C	i	i	i	i	i	i
SMILES	CYP2C9 inh	CYP2C9 act	CYP2C19 act	CYP2C19 inhib	MRP-1 activ	MRP resist rev
O=C(CN1CCN(c2ccccn2)CC1)Nc1ccc(F)cc1	72.8	i	i	61.0	i	i
COC(=O)c1cc(Br)c(=O)n(Cc2ccc(C(=O)O)cc2)c1	i	i	i	i	i	i
Cn1ncc(Br)c1C(=O)OCC(=O)Nc1nc(-c2ccccc2)cs1	nt	nt	nt	nt	i	i
O=C(NC(=S)N(Cc1ccccc1)Cc1ccccc1)c1ccccc1F	53	i	i	i	i	nt
COc1ccc(-c2noc(CSc3nc4sc(C)c(C)c4c(=O)n3-c3ccccc3)n2)cc1OC	i	i	i	i	i	nt
CSC(=NC#N)N1CCN(c2ccc(Cl)cc2)CC1	i	i	i	85.5	i	nt
O=C(NCc1ccco1)C(c1cccnc1)N(C(=O)Cn1nnc2ccccc21)c1ccccc1 (stereo not given)	i	i	i	51	i	i
Cc1ccc(N=C2SC(C(=O)Nc3ccc(OC(F)(F)F)cc3)C(N)=C2C(=O)Nc2c(C)cc(C)cc2C)cc1 (stereo not given)	nt	nt	nt	nt	i	nt
COc1ccc(Cl)cc1Nc1nc(NCCO)nc(N2CCCC2)n1	59	i	i	57	i	i
CCOC(=O)c1c(C)[nH]c(C)c1C(=O)COC(=O)c1ccc(S(=O)(=O)N(CC)CC)cc1	96.7	i	i	84.3	i	i

Source: PubChem BioAssay (several laboratories)
